# Assay outcomes (PubChem BioAssay)
# DUSP1 inh = MKP-1 phosphatase inhibitors, primary screen, biochemical, in vitro | Dual specificity protein phosphatase 1 (Homo sapiens), P28562 | recombinant MKP-1, OMFP hydrolysis fluorescence | inhibition, %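 (compounds tested at a single concentration somewhere between 10 and 100 µM)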 | 0.15% of 65,000 active | AID 374, 2006;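 active = inhibition above about 50%, limit read from the data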;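 note: 0% = DMSO max control wells and 100% = wells with enzyme stopped by NaOH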
# M1 antagonist = antagonists of rat M1 muscarinic receptor; AID 628, 2007; CHO-M1 cells, Fluo-4 calcium, ACh EC80 antagonist mode; hits give low values; B-score at 10 µM; 3.4% of 64,000 active;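 active = calcium fluorescence response, raw or row-and-column corrected B-score, differing from the plate sample mean either way at a set confidence level, mostly lower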
# Cdc25B block = inhibitors of Cdc25B phosphatase catalytic domain, primary screen, biochemical, OMFP fluorescence; recombinant Cdc25B, OMFP fluorescence Ex485/Em525; inhibition, %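 (compounds tested at 10 µM final in the well)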; 0.1% of 65,000 active; in the data active = inhibition above about 50%
# Target sequence (P30305 whole entry, looked up, the tested form may be a part): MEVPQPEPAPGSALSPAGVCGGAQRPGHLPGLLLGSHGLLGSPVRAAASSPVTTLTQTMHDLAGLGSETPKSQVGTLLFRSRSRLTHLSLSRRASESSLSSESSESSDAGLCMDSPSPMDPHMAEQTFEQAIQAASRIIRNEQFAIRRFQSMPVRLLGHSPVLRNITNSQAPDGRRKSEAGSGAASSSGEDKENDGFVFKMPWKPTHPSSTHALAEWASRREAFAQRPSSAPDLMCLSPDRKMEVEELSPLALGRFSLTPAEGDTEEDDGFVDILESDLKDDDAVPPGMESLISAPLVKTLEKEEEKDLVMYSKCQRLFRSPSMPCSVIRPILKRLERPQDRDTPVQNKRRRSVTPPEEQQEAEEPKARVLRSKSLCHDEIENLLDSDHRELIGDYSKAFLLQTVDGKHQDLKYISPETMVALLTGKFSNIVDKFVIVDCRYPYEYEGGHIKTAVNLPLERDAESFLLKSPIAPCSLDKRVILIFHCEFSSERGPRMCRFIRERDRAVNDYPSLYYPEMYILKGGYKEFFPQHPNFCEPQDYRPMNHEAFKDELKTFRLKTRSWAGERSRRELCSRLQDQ
# M1 agonist = M1 muscarinic receptor agonists, primary screen, CHO-M1 cells, Fluo-4 calcium, agonist mode. AID 626, 2007. Fluo-4 calcium fluorescence; hits give high values. 3% of 64,000 active. B-score at 10 µM;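 active = fluorescence rise, raw or as B-score row- and column-corrected plate score, outside the 99.7% band of its plate's samples, either direction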
# Hsp90 block = tumor Hsp90 inhibitors, primary screen, cell lysate, fluorescence polarization, NCI-N417 lysate; Heat shock protein HSP 90-alpha (Homo sapiens), P07900; Cy3B-geldanamycin FP displacement; inhibition, % at 30 µM; 0.35% of 64,000 active;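 active = inhibition above 50%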;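 note: 0% = tracer plus lysate wells and 100% = tracer alone without lysate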
# MMP-13 inhibitor = human MMP13 inhibitors, primary screen, biochemical, FRET peptide cleavage | Collagenase 3 (Homo sapiens), P45452 | MMP-13 fTHP FRET cleavage, Mca fluorescence | inhibition, % at 4 µM | 0.07% of 65,000 active;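 active = inhibition above the mean of compound-free control plate wells plus 3 SD, cut at about 14% in these data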;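 note: 0% = DMSO wells and 100% = wells with reference MMP-13 inhibitor after basal subtraction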
# * = called active by the depositor; i = inactive; x = not tested or not shown. Rows were chosen to be rich in hits. Some 6.1% of all compounds tested hit in one or more screens of this group.
SMILES,DUSP1 inh,M1 antagonist,Cdc25B block,M1 agonist,Hsp90 block,MMP-13 inhibitor
N#Cc1c(N)nc(N2CCCC2)c(C#N)c1-c1ccc(Cl)cc1,-4.8,x,3.4,x,2.4,3.0
CCOC(=O)C1CCCN(C(=O)C2c3ccccc3Oc3ccccc32)C1 (configuration not stated),8.0,0.682*,-13.2,-0.371,-1.7,6.1
NC(=O)C1CCN(C(=O)CSc2nc3c(c(-c4ccccc4)n2)CCCC3)CC1,16.7,-0.493,0.3,0.307,-18.3,-1.1
CCn1c(CSc2nnc3ccccn23)nc2cc(C(=O)O)ccc21,-7.2,0.271,-12.6,0.8,138.3*,-7.5
CCn1cc(C(=O)NCCCOC)c(=O)c2cc(S(=O)(=O)N(C)C)ccc21,-3.9,0.223,2.1,-0.126,-2.4,-1.1
O=c1oc2c(CN3CCCCCC3)c(O)ccc2cc1-c1nc2ccccc2[nH]1,6.2,-17.2*,-7.0,248*,4.9,-99.8
COc1cc(N2CCOCC2)ncn1,5.8,0.0926,-6.3,0.679,0.8,-1.4
Oc1ccc(C2CNCCc3c2cc(O)c(O)c3Cl)cc1 (configuration not stated),x,x,x,x,74.9*,x
CCOc1cc(N2CCOCC2)c(OCC)cc1NC1=NCCCCC1,30.2,-0.538,-0.3,0.0316,60.9*,-4.3
CC1(C)Cc2ccccc2-c2nc(NCCO)n(-c3ccccc3)c(=O)c21,12.4,-0.24,-6.7,0.541,-6.8,-264.4
Cc1cc(C)n(-c2ncnc3sc4c(c23)CCCC4)n1,0.5,-0.452,-2.6,-0.0552,-4.9,-17.9
CCNC(=O)Cc1ccc(NS(=O)(=O)c2ccc(F)cc2)cc1,8.9,0.155,-1.5,-0.291,x,-1.7
COc1cccc(N=Cc2ccc(O)cc2O)c1,28.9,-0.00157,12.4,2.25*,-3.0,3.4
CC(=O)[C@@H]1[C@@H]2C(=O)N(Cc3ccccc3)C(=O)[C@@H]2C2c3ccccc3C=CN21 (some centres not stated),28.4,0.0584,5.0,25.5*,-2.4,-4.8
CCOc1ccc(NC(=O)N(C2CCCCC2)C2CCN(C(C)=O)CC2)cc1,1.7,0.0792,63.8*,0.214,-3.6,-7.7
Cc1ccccc1NS(=O)(=O)c1ccc(NC(=O)c2ccco2)cc1,-4.0,-0.0263,-5.4,-1.45,-3.0,0.2
Cn1c(=O)c2c(nc(CN3CCN(C(=O)c4ccco4)CC3)n2CCCc2ccccc2)n(C)c1=O,12.3,-0.18,-2.8,0.679,-2.2,16.6*
CSc1cccc(NC(=O)CN(c2cc(C)ccc2C)S(C)(=O)=O)c1,7.1,1.24*,-5.4,-0.462,-2.4,3.9
CCOC(=O)c1ccc(NS(=O)(=O)c2cnc[nH]2)cc1,-5.8,0.167,-11.1,-0.929,0.9,-0.8
CCN1CCN(c2ncc(C(=O)N3CCN(c4ccccc4OC)CC3)c3ccccc23)CC1,-22.2,-10.1*,-34.0,-1.02,-4.7,-2.9
Cc1cccc(NC(=O)Cn2cccc2)c1,16.1,0.0458,-9.5,-0.643,0.1,1.6
Cc1nn(-c2ccc(Cl)cc2)c2sc(C(=O)N3CCN(C(=O)c4ccco4)CC3)cc12,1.8,0.207,-10.7,2.76*,x,-3.3
COc1ccc(-n2c(Cn3c(=O)sc4ccccc43)nnc2SCC(=O)N2CCOCC2)cc1,4.8,-0.685,-7.1,0.642,-0.3,1.5
O=C(NC(=Nc1ccccc1)N1CCOCC1)Nc1ccccc1,6.6,0.763,-3.3,-0.207,1.2,15.8*
COc1ccccc1-c1nnc2n1N=C(c1ccc(O)c(O)c1)CS2,-0.9,-0.00415,-8.1,0.306,65.5*,4.5
SMILES,DUSP1 inh,M1 antagonist,Cdc25B block,M1 agonist,Hsp90 block,MMP-13 inhibitor
CCS(=O)(=O)CCSc1nc2c(cc1C#N)CCCC2,9.7,0.895,-2.1,0.193,-3.0,-1.5
c1ccc2c(c1)nc(N1CCOCC1)c1c3ccccc3[nH]c21,1.1,0.0681,-1.5,0.886,-2.4,-232.9
CCn1c(=N)c(C(=O)OC)cc2c(=O)n3ccccc3nc21,-0.5,0.21,-3.7,4.81*,2.7,i
c1ccc2sc(SCc3ccc(-c4nnco4)cc3)nc2c1,6.7,-0.169,1.2,-0.0103,90.8*,2.6
Cc1ccccc1-n1c(=O)cc(N2CCN(C(=O)c3ccco3)CC2)[nH]c1=O,-3.9,0.238,-4.3,-0.69,-2.0,4.1
Cc1occc1-c1nnc(SCC(=O)Nc2ccccc2N2CCCCC2)n1C,0.3,-0.209,-9.8,1.75,-1.6,4.2
COc1cc(C(=O)N2CCN(c3ncnc4sc(C)c(C)c34)CC2)cc(OC)c1OC,-18.8,-0.437,-5.7,-1.1,0.1,2.8
N=c1n(CCN2CCCC2)c2ccccc2n1CC(O)c1ccco1 (configuration not stated),-0.4,-0.71,9.3,0.347,4.0,-5.7
O=C(O)C(Oc1ccc2c3c(c(=O)oc2c1)CCC3)c1ccccc1 (configuration not stated),6.7,-0.0525,-1.9,-0.287,-4.5,-51.9
O=C(c1ccc(S(=O)(=O)N2CCCC2)cc1)N1CCCc2ccccc21,-5.6,-1.52,-3.9,0.253,-2.6,2.8
COc1cccc(OCCOc2c(OC)cccc2OC)c1,3.1,-0.891,3.4,0.686,-0.2,1.3
Oc1ccc(C2CNCc3sccc32)cc1O (configuration not stated),x,x,x,x,58.2*,x
Cc1onc(-c2ccccc2Cl)c1C(=O)Nc1ccc(-n2nncc2C(C)(C)C)cc1,2.2,1.44,65.8*,0.259,-2.5,7.0
CC(C)OC(=O)c1nn2c(C(F)(F)F)cc(-c3ccc(Br)o3)nc2c1Br,3.2,-0.0099,-24.2,9.75*,-2.3,-6.3
CC(=O)N1CCC(N(CCCOC(C)C)C(=O)Nc2ccc(Cl)cc2)CC1,11.9,0.17,-12.3,-0.0842,2.4,4.2
O=C(O)CCSc1nc2ccccc2s1,-0.7,0.968,-13.8,1.38,0.6,2.7
CCn1c(CSc2nnc(-c3cccnc3)n2-c2ccccc2C)nc2cc(C(=O)O)ccc21,12.7,0.0113,-2.2,-1.31,145.4*,-2.1
Cc1csc(NC(=O)CSc2nc(C(C)C)nc3c2c(=O)n(C)c(=O)n3C)n1,18.6,-0.00589,-2.2,-0.0136,-5.0,0.2
COc1ccc(-c2nnc3ccc(SCC(=O)N4CCN(c5ccccc5)CC4)nn23)cc1,36.2,-0.399,-9.4,4.44*,-0.4,-4.5
CCN1CCCC1CNC(=O)c1cc2c(C)nc3ccccc3c2o1 (configuration not stated),32.4,-0.656,-7.2,0.167,-4.0,-25.3
CCOc1ccc(NC(=O)N(C2CCCCCC2)C2CCN(C(C)=O)CC2)cc1,34.1,0.233,-2.4,0.454,0.1,1.3
CC(CCc1ccccc1)NC(=O)C1CCN(S(=O)(=O)c2cnc[nH]2)CC1 (configuration not stated),-5.6,1.66,13.2,-0.146,-0.7,-4.0
